Test results taken from ChEMBL document CHEMBL3988442, “University of Dundee, Small-Polar-MMV Screening Library” (2021).
For some assays here: Potency and affinity values are given separately.

How the values were obtained:
Set-up in all cases: scale not given: direction of the effect not stated beside the values
[1] = target: Protein translocase subunit SecA (Escherichia coli (strain K12)) (UniProt P10408); assay: Assay to Identify E. coli SecA ATPase Inhibitors; format: functional; conditions: 30 µM
[2] = target: T1, Ubiquitin-activating enzyme e1, putative (Leishmania donovani (strain BPK282A1)) (UniProt E9BSI1); assay: Leishmania donovani Ubiquitin Activating Enzyme (LdE1); format: functional; conditions: 30 µM
T1 sequence (whole entry): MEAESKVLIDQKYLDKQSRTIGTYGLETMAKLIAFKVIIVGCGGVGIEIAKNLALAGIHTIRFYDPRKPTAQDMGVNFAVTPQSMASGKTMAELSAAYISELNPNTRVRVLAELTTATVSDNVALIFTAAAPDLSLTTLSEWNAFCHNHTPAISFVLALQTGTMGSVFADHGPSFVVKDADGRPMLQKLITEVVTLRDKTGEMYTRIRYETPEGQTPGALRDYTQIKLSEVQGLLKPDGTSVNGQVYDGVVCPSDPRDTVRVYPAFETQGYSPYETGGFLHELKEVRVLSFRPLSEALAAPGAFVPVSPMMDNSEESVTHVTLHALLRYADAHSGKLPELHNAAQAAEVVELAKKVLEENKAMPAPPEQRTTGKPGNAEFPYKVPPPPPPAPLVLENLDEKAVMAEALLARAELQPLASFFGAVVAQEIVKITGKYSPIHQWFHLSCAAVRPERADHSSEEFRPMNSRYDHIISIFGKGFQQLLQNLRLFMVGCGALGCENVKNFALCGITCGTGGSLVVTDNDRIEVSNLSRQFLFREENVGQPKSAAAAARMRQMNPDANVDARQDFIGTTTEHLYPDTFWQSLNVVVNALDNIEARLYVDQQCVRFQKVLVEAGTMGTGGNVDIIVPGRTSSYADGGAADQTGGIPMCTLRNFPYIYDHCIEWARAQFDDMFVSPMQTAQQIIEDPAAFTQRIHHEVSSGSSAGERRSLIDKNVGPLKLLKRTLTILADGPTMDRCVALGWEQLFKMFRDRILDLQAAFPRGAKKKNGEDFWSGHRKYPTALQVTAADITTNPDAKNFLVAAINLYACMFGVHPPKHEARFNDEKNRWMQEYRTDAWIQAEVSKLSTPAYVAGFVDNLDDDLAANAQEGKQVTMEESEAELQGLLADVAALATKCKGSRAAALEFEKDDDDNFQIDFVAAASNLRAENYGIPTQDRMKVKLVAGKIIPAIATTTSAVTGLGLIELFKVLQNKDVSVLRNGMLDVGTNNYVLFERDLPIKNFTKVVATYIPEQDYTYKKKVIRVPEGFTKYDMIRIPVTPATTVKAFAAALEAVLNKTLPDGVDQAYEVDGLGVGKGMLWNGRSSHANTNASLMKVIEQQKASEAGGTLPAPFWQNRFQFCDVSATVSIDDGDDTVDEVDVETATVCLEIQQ

[3] = target: AMP-activated protein kinase, AMPK (Homo sapiens) (UniProt P54646+O43741+P54619+Q9UGJ0+Q9Y478+Q13131+Q9UGI9); assay: AMP-dependent Kinase enzyme assay. An in vitro enzyme assay that detects ADP turnover that is directly proportional to AMPK activity. This uses naive AMPK that is activated during the assay with MK-8722; format: functional; conditions: 30 µM
[4] = target: Sialic acid-binding Ig-like lectin 9 (Homo sapiens) (UniProt Q9Y336); assay: Hs-Siglec9 ALPHAscreen SOP 20170721; conditions: 10 µM
[5] = tested on: Trypanosoma cruzi; assay: Trypanosoma cruzi phosphomannomutase and mannose-1-phosphate guanylyltransferase assay; format: functional; conditions: 10 µM
[6] = target: T2, Arginase-2, mitochondrial (Homo sapiens) (UniProt P78540); assay: in vitro enzyme assay to detect the production of urea directly proportional to the activity of Arginase II; format: functional; conditions: 33.3 µM; also: in the data most compounds retested in dose-response had high values
T2 sequence (whole entry): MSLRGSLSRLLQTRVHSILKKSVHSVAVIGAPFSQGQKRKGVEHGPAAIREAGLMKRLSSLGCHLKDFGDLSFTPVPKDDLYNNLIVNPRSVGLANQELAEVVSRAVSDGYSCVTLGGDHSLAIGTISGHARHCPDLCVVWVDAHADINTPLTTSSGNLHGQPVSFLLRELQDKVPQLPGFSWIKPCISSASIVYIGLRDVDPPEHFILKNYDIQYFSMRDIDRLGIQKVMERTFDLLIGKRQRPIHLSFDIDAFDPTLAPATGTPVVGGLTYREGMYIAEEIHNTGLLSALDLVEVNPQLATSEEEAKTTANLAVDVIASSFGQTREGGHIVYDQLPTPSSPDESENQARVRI

[7] = target: T3, Proteasome subunit beta (Trypanosoma cruzi) (UniProt O96673); assay: Trypanosoma cruzi proteasome chymotrypsin-like activity (TcProtChymo) assay.; also: in the data most compounds retested in dose-response had high values; format: functional; conditions: 9.37 µM
T3 sequence (whole entry): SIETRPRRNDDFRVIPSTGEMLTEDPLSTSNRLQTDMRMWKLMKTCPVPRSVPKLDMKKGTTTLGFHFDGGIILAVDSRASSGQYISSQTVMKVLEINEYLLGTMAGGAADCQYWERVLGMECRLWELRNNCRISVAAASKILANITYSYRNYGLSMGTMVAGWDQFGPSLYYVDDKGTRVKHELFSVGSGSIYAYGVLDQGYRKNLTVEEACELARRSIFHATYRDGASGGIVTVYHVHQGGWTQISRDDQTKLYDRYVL

[8] = species: Homo sapiens; assay: To identify inhibition of the IFN signalling (Jak-Stat) pathway via expression of an eGFP reporter gene under the control of an IFN-stimulated response element (ISRE) containing MxA promoter.; format: functional; conditions: 30 µM
[9] = target: T4, Tyrosyl-tRNA synthetase, putative (Trypanosoma cruzi (strain CL Brener)) (UniProt Q4DSP6); assay: Trypanosoma cruzi tyrosyl tRNA synthetase (TcYRS) _High Tyrosine SOP; format: functional; conditions: 30 µM; also: in the data most compounds retested in dose-response had high values
T4 sequence (whole entry): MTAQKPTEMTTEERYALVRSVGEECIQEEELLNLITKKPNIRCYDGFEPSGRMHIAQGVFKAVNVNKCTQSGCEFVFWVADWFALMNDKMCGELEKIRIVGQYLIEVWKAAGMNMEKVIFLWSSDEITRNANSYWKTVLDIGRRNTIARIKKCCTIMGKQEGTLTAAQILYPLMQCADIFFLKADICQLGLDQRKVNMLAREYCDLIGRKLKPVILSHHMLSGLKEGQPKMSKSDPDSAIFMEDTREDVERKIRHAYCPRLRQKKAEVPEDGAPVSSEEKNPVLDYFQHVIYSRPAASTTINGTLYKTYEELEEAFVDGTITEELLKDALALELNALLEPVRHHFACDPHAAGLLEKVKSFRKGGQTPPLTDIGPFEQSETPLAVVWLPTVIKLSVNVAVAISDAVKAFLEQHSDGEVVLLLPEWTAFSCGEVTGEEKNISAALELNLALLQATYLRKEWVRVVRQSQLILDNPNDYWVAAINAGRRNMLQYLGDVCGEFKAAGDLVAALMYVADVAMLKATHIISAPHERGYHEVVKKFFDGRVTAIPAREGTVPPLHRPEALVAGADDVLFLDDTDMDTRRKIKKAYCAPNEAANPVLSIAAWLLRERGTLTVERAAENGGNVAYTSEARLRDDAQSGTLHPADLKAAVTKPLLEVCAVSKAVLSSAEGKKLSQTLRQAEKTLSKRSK

[10] = target: T4, Tyrosyl-tRNA synthetase, putative (Trypanosoma cruzi (strain CL Brener)); assay: Trypanosoma cruzi tyrosyl tRNA synthetase (TcYRS) SOP; format: functional; conditions: 30 µM
[11] = target: Chromo domain-containing protein 1 (Saccharomyces cerevisiae (strain ATCC 204508 / S288c) (Baker's yeast)) (UniProt P32657); assay: ScCHD-1 Enzyme Inhibition Assay; format: functional; conditions: 30 µM; also: in the data most compounds retested in dose-response had high values
Chromo domain-containing protein 1 (Saccharomyces cerevisiae (strain ATCC 204508 / S288c) (Baker's yeast)), sequence (P32657 whole entry, the tested form may be a part): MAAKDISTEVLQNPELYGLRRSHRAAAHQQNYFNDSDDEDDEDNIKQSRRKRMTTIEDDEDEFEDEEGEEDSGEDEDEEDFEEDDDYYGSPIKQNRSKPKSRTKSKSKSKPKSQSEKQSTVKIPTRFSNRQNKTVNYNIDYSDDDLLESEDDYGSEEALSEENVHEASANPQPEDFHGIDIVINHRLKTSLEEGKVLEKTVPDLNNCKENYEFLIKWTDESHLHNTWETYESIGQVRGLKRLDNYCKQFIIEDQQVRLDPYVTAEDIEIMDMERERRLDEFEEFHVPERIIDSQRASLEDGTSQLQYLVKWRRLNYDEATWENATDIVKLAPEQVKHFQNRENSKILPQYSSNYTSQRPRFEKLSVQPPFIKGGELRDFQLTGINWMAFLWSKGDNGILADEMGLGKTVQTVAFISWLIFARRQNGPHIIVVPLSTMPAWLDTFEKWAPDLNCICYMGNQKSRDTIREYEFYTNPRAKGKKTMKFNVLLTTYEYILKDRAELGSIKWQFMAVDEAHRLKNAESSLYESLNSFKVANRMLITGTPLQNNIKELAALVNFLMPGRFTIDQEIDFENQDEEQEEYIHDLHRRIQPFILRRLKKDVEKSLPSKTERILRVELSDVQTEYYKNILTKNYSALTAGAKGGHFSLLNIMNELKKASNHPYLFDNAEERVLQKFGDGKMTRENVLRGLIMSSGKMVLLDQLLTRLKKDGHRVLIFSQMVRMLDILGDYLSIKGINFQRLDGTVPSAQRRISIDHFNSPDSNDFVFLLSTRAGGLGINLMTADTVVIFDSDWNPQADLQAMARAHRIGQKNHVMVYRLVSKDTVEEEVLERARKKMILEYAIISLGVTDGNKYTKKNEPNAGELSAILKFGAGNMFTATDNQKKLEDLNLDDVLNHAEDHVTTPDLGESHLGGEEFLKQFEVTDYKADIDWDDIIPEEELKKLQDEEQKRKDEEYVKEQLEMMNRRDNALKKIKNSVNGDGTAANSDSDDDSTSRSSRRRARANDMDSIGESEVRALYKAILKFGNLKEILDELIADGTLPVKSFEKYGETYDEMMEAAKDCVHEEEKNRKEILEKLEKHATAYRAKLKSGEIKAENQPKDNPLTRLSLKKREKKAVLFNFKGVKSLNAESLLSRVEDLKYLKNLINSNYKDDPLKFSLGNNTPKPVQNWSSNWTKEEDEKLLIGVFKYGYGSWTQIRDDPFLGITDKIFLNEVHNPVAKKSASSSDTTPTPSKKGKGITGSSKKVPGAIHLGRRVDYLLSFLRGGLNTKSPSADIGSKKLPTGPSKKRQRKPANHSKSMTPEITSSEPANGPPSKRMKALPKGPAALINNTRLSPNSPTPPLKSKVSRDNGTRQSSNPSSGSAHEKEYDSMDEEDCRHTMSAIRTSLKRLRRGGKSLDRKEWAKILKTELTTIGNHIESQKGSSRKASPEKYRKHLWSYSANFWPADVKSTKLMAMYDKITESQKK

Protein translocase subunit SecA (Escherichia coli (strain K12)), sequence (P10408 whole entry): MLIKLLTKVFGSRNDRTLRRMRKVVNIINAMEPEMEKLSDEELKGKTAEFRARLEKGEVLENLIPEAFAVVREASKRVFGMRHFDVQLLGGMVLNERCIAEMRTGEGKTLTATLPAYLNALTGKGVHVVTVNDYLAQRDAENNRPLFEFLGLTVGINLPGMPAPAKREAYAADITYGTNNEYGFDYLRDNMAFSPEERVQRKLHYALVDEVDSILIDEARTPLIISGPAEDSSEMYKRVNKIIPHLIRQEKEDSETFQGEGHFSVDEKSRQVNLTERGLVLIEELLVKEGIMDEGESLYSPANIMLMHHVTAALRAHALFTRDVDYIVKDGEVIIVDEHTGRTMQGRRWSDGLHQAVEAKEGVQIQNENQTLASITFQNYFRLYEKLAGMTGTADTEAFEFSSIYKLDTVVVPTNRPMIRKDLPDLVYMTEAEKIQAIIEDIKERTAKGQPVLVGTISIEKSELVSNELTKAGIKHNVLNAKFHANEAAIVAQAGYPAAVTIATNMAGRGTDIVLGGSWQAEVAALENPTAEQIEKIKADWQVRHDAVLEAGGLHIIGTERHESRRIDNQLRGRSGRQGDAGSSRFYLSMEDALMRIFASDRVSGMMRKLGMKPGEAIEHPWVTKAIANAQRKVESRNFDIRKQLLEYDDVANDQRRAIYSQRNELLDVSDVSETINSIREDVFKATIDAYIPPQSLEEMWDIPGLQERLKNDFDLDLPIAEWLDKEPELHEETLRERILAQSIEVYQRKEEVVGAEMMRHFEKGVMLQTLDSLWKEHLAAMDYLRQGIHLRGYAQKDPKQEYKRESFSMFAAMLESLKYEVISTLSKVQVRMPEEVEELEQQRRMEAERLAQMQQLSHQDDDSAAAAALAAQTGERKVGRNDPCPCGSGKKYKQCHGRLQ
Sialic acid-binding Ig-like lectin 9 (Homo sapiens), sequence (Q9Y336 whole entry): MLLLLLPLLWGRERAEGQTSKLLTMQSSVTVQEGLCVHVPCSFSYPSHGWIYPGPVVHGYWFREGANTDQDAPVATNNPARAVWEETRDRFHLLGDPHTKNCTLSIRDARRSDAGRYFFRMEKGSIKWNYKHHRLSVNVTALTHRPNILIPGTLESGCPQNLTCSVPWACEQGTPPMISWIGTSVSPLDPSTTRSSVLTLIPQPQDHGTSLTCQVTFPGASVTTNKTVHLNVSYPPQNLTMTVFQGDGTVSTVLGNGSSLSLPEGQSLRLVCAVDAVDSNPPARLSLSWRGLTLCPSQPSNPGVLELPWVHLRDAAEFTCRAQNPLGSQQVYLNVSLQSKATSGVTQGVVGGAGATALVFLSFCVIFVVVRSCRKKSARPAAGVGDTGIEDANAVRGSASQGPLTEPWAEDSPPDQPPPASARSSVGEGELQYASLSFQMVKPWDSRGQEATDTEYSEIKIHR

Row | SMILES | Percent Effect [1] | Percent Effect [2] | Percent Effect [3] | Percent Effect [4] | Percent Effect [5] | Percent Effect [6] | Percent Effect [7] | Percent Effect [8] | Percent Effect [9] | Percent Effect [10] | Percent Effect [11]
1 | CC(=O)N1CCCC(c2ccc(Nc3nc(C)cc(C)n3)cn2)C1 (stereo unspecified) | -3.24% | 5.33% | 9.18% | 0.842% | -1.18% | 3.5% | -2.2% | 4.23% | 3.19% | 14.1% | -7.25%
2 | CSc1ccc(NC(=O)Nc2ccc3c(c2)N(S(C)(=O)=O)CC3)cc1 | -1.27% | -23.4% | -4.52% | 3.62% | 3.06% | -93.5% | 27.9% | 30.8% | -6.35% | -14.1% | -6.55%
3 | COc1ccc(Br)c(C(=O)NCCNc2ccc(C(F)(F)F)cn2)c1 | 0.559% | 18.2% | 8.45% | -0.542% | -1.08% | 0.21% | 10.9% | -7.76% | 11.4% | 25.9% | -25.7%
4 | Cc1oc(C)c(C(=O)N2CCCN(Cc3cscn3)CC2)c1C | -6.32% | 7.79% | 7.44% | -1.26% | -1.47% | -2.32% | -1.37% | 14.5% | 6.67% | 9.41% | -15.7%
5 | CCOCCn1nc(C)cc1C(=O)N1CCN(C(C)C)C(CC)C1 (stereo unspecified) | -4.36% | 2.7% | -2.68% | 4.47% | 6.56% | -1.43% | 10.9% | 10.2% | 3.7% | 12.2% | -1.83%
6 | CCc1noc(C2CCCCN2C(=O)c2ccn(C3CCCC3)n2)n1 (stereo unspecified) | -3.89% | 20% | -10.1% | -4.33% | 5.89% | -15.3% | 13.7% | 24.3% | 9.52% | 12.8% | -15.7%
7 | O=C(COCc1ccccc1)N1CCCC(n2cncn2)C1 (stereo unspecified) | -4.9% | 16.2% | -5.92% | 0.0525% | 1.79% | -2.4% | 7.57% | 11.4% | 6.4% | 18.5% | -4.59%
8 | Cc1ccc(OCC(=O)NCc2ccccc2F)nc1 | -2.7% | 19.2% | -0.689% | 12.5% | 4.56% | -2.4% | 8.13% | 13.8% | 7.29% | 13.6% | -4.08%
9 | O=C1CC(c2cccnc2)C2(CCN(S(=O)(=O)C3CC3)CC2)N1 (stereo unspecified) | -5.32% | 8.11% | 1.06% | -2.02% | 3.42% | -4.78% | 15.3% | -9.26% | 4.32% | 12.8% | 2.44%
10 | Cc1ccc2ncnc(N3CCOCC3c3c(C)nn(C)c3C)c2c1 (stereo unspecified) | -3.4% | 5.33% | -4.79% | 3.91% | -0.487% | -0.521% | 16% | 21.1% | 6.01% | 8.64% | -5.67%
11 | CNC(=O)[C@H]1CO[C@H]2CCN(Cc3ccc4ccccc4n3)C[C@H]2C1 | -4.79% | 8.11% | 7.95% | -3.25% | -3.62% | 9.87% | 18.8% | -14.1% | 2.16% | 15.4% | 1.01%
12 | Cc1n[nH]c(C)c1C1COCCN1C(=O)Cc1cccc(F)c1 (stereo unspecified) | 1.02% | -2.74% | 2.69% | 0.561% | -6.46% | 2.73% | 2.13% | -1.33% | -1.07% | -2.5% | -1.14%
13 | COc1ccnc(N2CCN(C(=O)CN3CCCC3=O)CC2)n1 | -4.51% | 18.4% | -5.08% | -0.685% | 2.52% | 2.88% | 7.02% | 2.97% | 8.37% | 25.9% | -11.5%
14 | Cc1oc(C)c(C(=O)NCc2cccc(NC(=O)CN(C)C)c2)c1C | -4.78% | -3.8% | -0.508% | -0.734% | 1.95% | -1.94% | 0.172% | -3.06% | 1.04% | 7.59% | 7.97%
15 | O=C(O)C1(Cc2cc(-c3cccc(F)c3)no2)CCOCC1 | -3.27% | 6.76% | 11.7% | 6.38% | -3.75% | -3.02% | 7.8% | -7.88% | 2.15% | 3.9% | -5.82%
16 | CCOCC(O)CN1CCN(C(=O)CC(C)(C)C)CC1 (stereo unspecified) | -3.75% | -2.7% | -10.6% | 5.4% | -1.98% | 0.401% | -7.75% | 0.227% | 2.46% | 3.7% | 1.7%
